# Source: PubChem BioAssay
# Several values for one entry are separate records, joined by “and”; a condition that tells them apart may be missing. Equal values may be shown once. Results filed as inconclusive are left out. For part of these data: Potency and affinity values are given separately. Activity calls are given as the source filed them.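 How the source made its calls, unless noted: active means thallium flux through the channel raised or lowered by more than 3 SD from vehicle-only wells, actives on both sides; inactive means the rest.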
# Tests used:
# F380Y/beta1 = assay: BK channel mutant inhibitors and activators – cell-based, U2OS BacMam, thallium flux, beta subunits, selectivity assay, profiling panel (AID 1259406); conditions: U2OS BacMam BK variants, at 30 µM;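 further: initial slope of Thallos dye fluorescence rise after thallium is added; log ratio against the mean of 0.3% DMSO vehicle wells on the same plate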
# F380Y/beta4 = assay: as above; conditions: U2OS BacMam BK variants, at 30 µM
# R275C/beta4 = assay: as above; conditions: U2OS BacMam BK variants, at 30 µM
# R275C/Slo1WT/beta2 = assay: as above; conditions: U2OS BacMam BK variants, at 30 µM
# [1] = modulation of C. elegans fzo-1 (AID 1259413; call rule not given here;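 further: fzo-1 mutant C. elegans worms in liquid wells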); conditions: C. elegans fzo-1 modulator screen, mean read-out; stronger effect = higher value
# [2] = blockers of polyQ-driven CASP3 activation – cell-based (AID 1583); conditions: polyglutamine-induced caspase-3 activation, cell assay; stronger effect = higher value;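 tested at 10 µM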
# [3] = yeast 75Q aggregation reduction – 75Q-TubU reporter (AID 1593); conditions: Yeast 75Q polyglutamine aggregation reporter
# [4] = blockers of cytochrome c efflux from mitochondria – biochemical, purified mitochondria (AID 1603); conditions: stronger effect = lower value;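 further: mouse liver mitochondria challenged with calcium chloride; signal normalized to the plate average as 100%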
# [5] = polyglutamine aggregate formation blockers (AID 1604); conditions: polyglutamine-induced protein aggregation inhibition assay; stronger effect = higher value; tested at 2.5 µM
# [6] = glutamate transport activators, MN-1 cells, MN-1 cell line (AID 1612); conditions: MN-1 motor neuron cells, stronger effect = higher value;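 further: tested at 1 µM final; 0% = mean of DMSO vehicle wells on each plate; positive means more glutamate uptake than control and negative means less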
# [7] = 75Q-TubH aggregate inhibition, S. cerevisiae, yeast (AID 1616); conditions: S. cerevisiae 75Q-TubH polyglutamine aggregation suppression; stronger effect = higher value
# [8] = compounds altering circadian rhythm period length – cell-based, LOPAC library, luminescence reporter (AID 2774; call rule not given here;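 further: values are relative to mean of DMSO wells on each plate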); conditions: circadian reporter cells, at 7 µM, actives lie on both sides
# [9] = test system: Hepatitis C virus NS3 helicase; assay: blockers of NS3h binding to ssDNA – biochemical, fluorescence polarization, LOPAC1280 library, primary screen (AID 687035; in the data active means inhibition above about 37%); conditions: Purified HCV NS3 helicase, Cy5-dT15 ssDNA binding fluorescence polarization; stronger effect = higher value; concentration not given here
# [10] = compounds altering Cy5-DNA-NS3h complex signal – biochemical, LOPAC1280, artefact control for HCV NS3 helicase inhibitor project (AID 687037; call rule not given here); conditions: Cy5-DNA-NS3h complex fluorescence interference counterscreen
# [11] = blockers of cellular phospholipid synthesis – cell-based, LOPAC library, screen 4, primary screen (AID 1347384; call rule not given here); conditions: animal cells, phospholipid biosynthesis inhibition screen; at 10 µM
# [12] = compounds altering HSF1 focus formation in cells – imaging, Selleck Cancer Library (AID 1347162; in the data active means plate-normalised HSF1 focus index below about 0.46); conditions: human cells, HSF1 nuclear foci imaging, at 10 µM; SSMD: measured here: HSF1 foci SSMD mean; cell count: measured here: cell number; plate-normalised HSF1 focus index: stronger effect = lower value
# [13] = viability loss in pontine glioma line – cell-based, JHH-DIPG-1, MIPE4.0, CellTiter-Glo, qHTS, dose response (AID 1347062; cut-off not given, nearly all actives have AC50 up to about 27 µM); conditions: JHH-DIPG-1 viability, CellTiter-Glo ATP luminescence
# [14] = growth inhibition of DIPG cells – cell-based, MIPE4.0 library, CellTiter-Glo luminescence, qHTS (AID 1347066; cut-off not given, nearly all actives have AC50 up to about 30 µM;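 further: cells exposed to compound for 48 hours before readout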); conditions: SU-DIPG-VI viability, CellTiter-Glo ATP luminescence
# [15] = restoration of touch response, mutant HTT neurons – whole organism, C. elegans mechanosensory neurons, N-terminal huntingtin (AID 1599); conditions: C. elegans polyQ-huntingtin mechanosensory neurons, stronger effect = higher value
# [16] = test system: Aerobactin synthetase IucA (Klebsiella pneumoniae); assay: inhibition of K. pneumoniae IucA enzyme – biochemical, Tocris library, absorbance (AID 1345561; call rule not given here;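 further: 100% = enzyme without compound and 0% = no enzyme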); conditions: purified IucA enzyme assay, absorbance (OD) read-out; stronger effect = lower value;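 tested at 8 µM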
smiles,measurement,setting,value
C#C[C@]1(OC(C)=O)CC[C@H]2[C@@H]3CCC4=CC(=O)CC[C@@H]4[C@H]3CC[C@@]21C,log fold change Tl+ flux,F380Y/beta1,0.0384 (inactive)
same,log fold change Tl+ flux,F380Y/beta4,-0.176 (active)
same,log fold change Tl+ flux,R275C/beta4,-0.14 (active)
same,log fold change Tl+ flux,R275C/Slo1WT/beta2,-0.0421 (inactive)
CC1(C)S[C@@H]2[C@H](NC(=O)[C@H](N)c3ccc(O)cc3)C(=O)N2[C@H]1C(=O)O,mean signal,[1],239 (inactive)
same,log fold change Tl+ flux,F380Y/beta1,0.0448 (inactive)
same,log fold change Tl+ flux,F380Y/beta4,-0.0174 (inactive)
same,log fold change Tl+ flux,R275C/beta4,0.0282 (inactive)
same,log fold change Tl+ flux,R275C/Slo1WT/beta2,0.0404 (inactive)
CNCCC=C1c2ccccc2CCc2ccccc21,inhibition,[2],16.9%
same,score,[3],1.22
same,cytochrome c release ratio,[4],0.98
same,inhibition of aggregation,[5],72.7%
same,glutamate uptake change,[6],13.8%
same,aggregation suppression score,[7],1.32
same,period change,[8],0.025 h (inactive)
same,inhibition,[9],-5% (inactive)
same,fluorescence ratio (interference),[10],1 (inactive)
same,mean signal,[1],233 (inactive)
same,outcome,[11],inactive
same,log fold change Tl+ flux,F380Y/beta1,0.0784 (inactive)
same,log fold change Tl+ flux,F380Y/beta4,0.255 (active)
same,log fold change Tl+ flux,R275C/beta4,0.121 (inactive)
same,log fold change Tl+ flux,R275C/Slo1WT/beta2,-0.0571 (inactive)
O=C(O[C@@H]1Cc2c(O)cc(O)cc2O[C@@H]1c1cc(O)c(O)c(O)c1)c1cc(O)c(O)c(O)c1,mean signal,[1],222 (inactive)
same,SSMD,[12],0.931
same,cell count,[12],6910
same,plate-normalised HSF1 focus index,[12],1.03 (inactive)
CC(=O)O[C@]1(C(C)=O)CC[C@H]2[C@@H]3C[C@H](C)C4=CC(=O)CC[C@]4(C)[C@H]3CC[C@@]21C,mean signal,[1],251 (inactive)
same,outcome,[13],inactive
same,outcome,[14],inactive
same,log fold change Tl+ flux,F380Y/beta1,0.0192 (inactive)
same,log fold change Tl+ flux,F380Y/beta4,-0.000109 (inactive)
same,log fold change Tl+ flux,R275C/beta4,0.0252 (inactive)
same,log fold change Tl+ flux,R275C/Slo1WT/beta2,0.0102 (inactive)
Cn1cc[nH]c1=S,inhibition,[2],14.9%
same,score,[3],1.43
same,rescue above control,[15],-4.12
same,cytochrome c release ratio,[4],1.1
same,inhibition of aggregation,[5],48%
same,glutamate uptake change,[6],-2.61%
same,aggregation suppression score,[7],1.46
same,mean signal,[1],225 (inactive)
same,log fold change Tl+ flux,F380Y/beta1,-0.0456 (inactive)
same,log fold change Tl+ flux,F380Y/beta4,0.0112 (inactive)
same,log fold change Tl+ flux,R275C/beta4,0.0185 (inactive)
same,log fold change Tl+ flux,R275C/Slo1WT/beta2,0.019 (inactive)
CC1(C)SC2C(NC(=O)COc3ccccc3)C(=O)N2C1C(=O)O (centres undefined),mean signal,[1],260 (inactive)
same,log fold change Tl+ flux,F380Y/beta1,0.027 (inactive)
same,log fold change Tl+ flux,F380Y/beta4,-0.00549 (inactive)
same,log fold change Tl+ flux,R275C/beta4,0.0174 (inactive)
same,log fold change Tl+ flux,R275C/Slo1WT/beta2,0.0607 (inactive)
COc1ccc2c3c1O[C@H]1C[C@@H](O)C=C[C@@]31CCN(C)C2,inhibition,[2],-3.14%
same,score,[3],1.34
same,rescue above control,[15],0.01
same,cytochrome c release ratio,[4],0.63
same,inhibition of aggregation,[5],91.6%
same,glutamate uptake change,[6],5.19%
same,aggregation suppression score,[7],1.04
same,mean signal,[1],226 (inactive)
same,remaining activity,[16],110% (inactive)
same,outcome,[13],inactive
same,outcome,[14],inactive
CCCC1O[C@@H]2C[C@H]3[C@@H]4CCC5=CC(=O)C=C[C@]5(C)[C@H]4[C@@H](O)C[C@]3(C)[C@]2(C(=O)CO)O1 (some centres undefined),period change,[8],-0.26 h (inactive)
same,inhibition,[9],-5% (inactive)
same,fluorescence ratio (interference),[10],0.9 (inactive)
same,remaining activity,[16],98.4% (inactive) and 108% (inactive)
same,outcome,[11],inactive
same,log fold change Tl+ flux,F380Y/beta1,0.126 (active)
same,log fold change Tl+ flux,F380Y/beta4,0.0417 (inactive)
same,log fold change Tl+ flux,R275C/beta4,0.1 (inactive)
same,log fold change Tl+ flux,R275C/Slo1WT/beta2,-0.0145 (inactive)
COc1ccc(-c2oc3c(CC=C(C)C)c(O[C@@H]4O[C@H](CO)[C@@H](O)[C@H](O)[C@H]4O)cc(O)c3c(=O)c2O[C@@H]2O[C@@H](C)[C@H](O)[C@@H](O)[C@H]2O)cc1,mean signal,[1],233 (inactive)
same,log fold change Tl+ flux,F380Y/beta1,0.00909 (inactive)
same,log fold change Tl+ flux,F380Y/beta4,-0.0291 (inactive)
same,log fold change Tl+ flux,R275C/beta4,-0.0348 (inactive)
same,log fold change Tl+ flux,R275C/Slo1WT/beta2,0.0155 (inactive)
CC(CCc1ccccc1)NCC(O)c1ccc(O)c(C(N)=O)c1 (centres undefined),inhibition,[2],1.38%
same,score,[3],1.61
same,rescue above control,[15],19.4
same,cytochrome c release ratio,[4],0.72
same,inhibition of aggregation,[5],83.1%
same,glutamate uptake change,[6],-2.28%
same,aggregation suppression score,[7],1.14
same,period change,[8],-0.45 h (inactive)
same,inhibition,[9],-4% (inactive)
same,fluorescence ratio (interference),[10],1 (inactive)
same,mean signal,[1],243 (inactive)
same,outcome,[11],inactive
same,log fold change Tl+ flux,F380Y/beta1,0.0226 (inactive)
same,log fold change Tl+ flux,F380Y/beta4,0.0997 (inactive)
same,log fold change Tl+ flux,R275C/beta4,0.0314 (inactive)
same,log fold change Tl+ flux,R275C/Slo1WT/beta2,-0.0367 (inactive)
CC[C@H](C)C(=O)O[C@H]1CCC=C2C=C[C@H](C)[C@H](CC[C@@H]3C[C@@H](O)CC(=O)O3)[C@H]21,period change,[8],0.035 h (inactive)
same,inhibition,[9],-1% (inactive)
same,fluorescence ratio (interference),[10],0.9 (inactive)
same,mean signal,[1],242 (inactive)
same,remaining activity,[16],123% (inactive)
same,outcome,[11],inactive
